Nrf2 activator = qHTS of Nrf2 Activators; AREc32 ARE-luciferase reporter (MCF7-derived line), luminescence, 24 h; Potency, µM (doses to about 46.1 µM), without a hit: top-dose activation, actives largely listed as activators; hit rate 0.31% among 410,000; AID 624171, 2012; further: potency means the concentration at half of the fitted maximal effect; % of control where 0% means no effect; nearly all actives have a fitted effect of over 65% in size
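Each well held 1000 AREc32 cells, which were incubated with compound for 24 hr at 37 deg C after overnight attachment, and ARE reporter activity was quantified by firefly luciferase luminescence.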
IDH1 R132H inh = qHTS for Inhibitors of mutant isocitrate dehydrogenase 1 (IDH1): qHTS; IDH1-R132H enzyme, NADPH consumption, diaphorase/resazurin fluorescence; Potency, µM (top dose mostly 76.6 µM), without a hit: top-dose activity change, negative = inhibition, usual class: inhibitors; hit rate 0.093% among 390,000; further: potency means the concentration at half of the fitted maximal effect; on the % scale 0 is the no-effect control and ±100 the full control effect; nearly all actives have a fitted effect of over 65% in size
Target sequence (O75874 whole entry R132H, stated change not applied): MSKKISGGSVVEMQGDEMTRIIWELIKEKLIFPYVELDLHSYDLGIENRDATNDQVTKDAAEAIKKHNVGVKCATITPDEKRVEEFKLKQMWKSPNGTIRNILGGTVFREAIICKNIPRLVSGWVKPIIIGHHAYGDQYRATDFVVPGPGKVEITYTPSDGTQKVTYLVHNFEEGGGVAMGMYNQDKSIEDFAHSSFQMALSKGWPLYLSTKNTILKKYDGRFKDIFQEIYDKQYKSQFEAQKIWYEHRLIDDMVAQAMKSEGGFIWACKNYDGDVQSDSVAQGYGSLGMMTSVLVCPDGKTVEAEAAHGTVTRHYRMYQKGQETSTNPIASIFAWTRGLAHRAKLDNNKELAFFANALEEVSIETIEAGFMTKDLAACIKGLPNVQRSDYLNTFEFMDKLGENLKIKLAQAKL
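IDH1-R132H (0.5 ug/mL) preincubated 30 min with compound, then NADPH (0.016 mM) and alpha-KG (2 mM) added; 80 min at RT, pH 7.5. Remaining NADPH coupled via diaphorase/resazurin to fluorescence (540/590 nm); concentration-response curves normalized to no-enzyme control.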
Nrf2 inh = Nrf2 qHTS screen for inhibitors; AID 504444, 2011; Potency, µM (series often up to 46 µM), without a hit: at the highest dose activity change, negative = inhibition, most hits filed as inhibitors; A549 ARE-Fluc reporter, luciferase luminescence, 18-24 h; hit rate 2.1% among 360,000; further: potency means the concentration at half of the fitted maximal effect; on the % scale 0 is the no-effect control and ±100 the full control effect; nearly all actives have a fitted effect of over 60% in size
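Reporter: ARE-Fluc in A549. Exposure: 18-24 h, 37 °C, 5% CO2, 5% FBS OPTI-MEM. Readouts: fluorescent cytotoxicity (CellTiter-Fluor), then luminescent Nrf2 signal after BugLite.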
A549 viability = Nrf2 qHTS screen for inhibitors: counterscreen for cytotoxicity. A549 ARE-Fluc cells, CellTiter-Fluor viability, 18-24 h. Potency, µM (series often up to 46 µM), for inactives: at the highest dose activity change, negative = cytotoxicity, hits mostly inhibitors. hit rate 0.16% among 390,000. AID 504648, 2011; further: potency means the concentration at half of the fitted maximal effect; on the % scale 0 is the no-effect control and ±100 the full control effect
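A549 ARE_Fluc cells in 5% FBS OPTI-MEM were exposed to compounds in concentration-response for 18-24 h at 37 deg C. Viability was read by CellTiter-Fluor fluorescence (Ex 405/Em 525) after 30 min, before the luciferase read.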
12-LOX inh = Primary qHTS assay for inhibitors of human arachidonate 12S-lipoxygenase (ALOX12): Round 2. hit rate 1.1% among 580,000. purified 12hLO, xylenol orange hydroperoxide absorbance. Potency, µM (titrated, usually from 108 µM), for the others: top-dose activity change, negative = inhibition, actives largely listed as inhibitors; further: potency means the concentration at half of the fitted maximal effect; on the % scale 0 is the no-effect control and ±100 the full control effect
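Purified human 12hLO at 150 nM in 25 mM Hepes, 0.01% Triton X-100, pH 7.0, preincubated 15 min at room temperature with compound. Reaction started with 40 uM arachidonic acid, 30 min at room temperature. Hydroperoxide measured by Fe-xylenol orange, 573/405 nm absorbance ratio.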
LDHA block = qHTS assay for inhibitors of human lactate dehydrogenase | activity change, % (values are at about 110 or 230 µM) | purified LDHA, NADH/diaphorase-resazurin fluorescence; stronger effect = lower value | hit rate 0.15% among 480,000; in the data active means activity change below about -30%; inconclusive means mostly about -25% to -30%;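 further: plate controls were DMSO wells for no effect and wells without enzyme for full effect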
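Human LDH5 at 2 nM final in Tris HCl pH 7.4 with 0.06 mM NADH and 0.2 mM pyruvate, reacted 5 minutes at room temperature. Remaining NADH coupled via diaphorase/resazurin; resorufin fluorescence read at 0 and 20 minutes, normalized to enzyme-free and DMSO wells.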
* hit, by the source's call; ? = inconclusive; · = not tested or not shown; ! = not confirmed by another sample; [ ] = remark or other dose. In the library only some 2.7% were active in any assay of this set; here they are far more common. Unless noted, the call rests on the fitted dose curve; in most records, active means well fitted curve in the direction sought with a large enough effect; inconclusive means small, poorly fitted or top-dose-only effect, or another doubt; inactive means no such curve, though single readings can be large; an effect the other way counts as inactive or inconclusive.

SMILES	Nrf2 activator	IDH1 R132H inh	Nrf2 inh	A549 viability	12-LOX inh	LDHA block
Ic1ccc(-c2csc(Nc3ccc4c(c3)OCO4)n2)cc1	·	·	·	·	?	18.2
CC(=O)c1c(C)[nH]c(C(=O)CN2CCN(S(=O)(=O)c3ccc(C(C)C)cc3)CC2)c1C	0.4%	-10.4%	14.6µM*	-13.4%	216.6%	1.3
Cc1ccc(-n2cccc2/C=C2/NC(=O)N(CC(=O)Nc3cccc(C)c3)C2=O)cc1	14.5%	5.9%	-0.2%	-3.3%	?	-8.4
CC(=O)N(O)CCCCCNC(=O)CCC(=O)N(O)CCCCCNC(=O)CCC(=O)N(O)CCCCCN	-1.0%	2.8%	10.3µM*	-0.7%	?	-0.8
CO/C=C\C=C/c1nnn(-c2ccc(Cl)cc2)n1	5.9%	-2.2%	32.9%	0.7%	35.5µM*	-1.2
NC(=O)/C=C\C(=O)Nc1cccc(C(F)(F)F)c1	?	14.2%	1.84µM*	-21.3%	8.9%	-1.9
CC(C)CC(C)N(C)C(=O)CCc1c[nH]c2ccccc12 (stereo not drawn)	·	·	·	·	-3.6%	1.6
COc1ccccc1-n1c(SCC(=O)Nc2ccc(C)cc2)nc(O)cc1=O	0.3%	-1.5%	2.8%	11.9%	0.316µM*!	-0.4
CCC1CCc2sc(C(=O)NCc3csc(-c4cccc(C)c4)n3)cc2C1 (stereo not drawn)	·	·	·	·	?	-1.6
O=C1CCCN1c1ccc(S(=O)(=O)NCCOc2ccccc2)cc1	0.1%	4.3%	12.6µM*	-11.1%	93.0%[57.4 µM]	-2.1
O=C(CCc1ncc(-c2ccccc2F)o1)Nc1ccc(F)c(F)c1	·	·	·	·	-2.0%	-5.6
O=C(Nc1ccncc1)Nc1cccc(C(F)(F)F)c1	0.1%	-5.8%	?	0.4%	-6.4%	-4.6
CC1=C(C(=O)OCc2ccccc2)C(c2ccc([N+](=O)[O-])cc2)NC(=O)N1C (stereo not drawn)	4.8%	8.6%	-14.9%	1.3%	-29.6%	0.1
CCNS(=O)(=O)c1ccc(C)c(C(=O)Nc2cccc3c2CCCC3)c1	·	·	·	·	18.6%	1.3
COc1ccccc1C(=O)COC(=O)c1cccs1	8.91µM*	0.0%	?	-8.5%	2.5%	-3.8
COC(=O)c1ccccc1NC(=O)C1=CC(c2ccc(C)cc2)=NS(=O)(=O)N1C	0.1%	0.4%	18.4µM*	-11.5%	-14.6%	-3.2
O=C(CSc1nnc(Cc2cc(=O)[nH]c(=O)[nH]2)n1-c1ccc(F)cc1)N1CCCCC1	-0.6%	-9.5%	2.0%	-14.6%	70.5%	1.4
O=S(=O)(c1ccc(SCCOc2ccc(Br)cc2)nc1)N1CCCC1	0.5%	0.9%	16.4µM*	3.3%	-0.6%	-13.9
CCCCCOc1ccc(NC(=O)C(=O)NCCCn2ccnc2)cc1	-0.1%	2.4%	9.2µM*	-0.5%	-16.3%	-1.9
O=C(CCl)N(c1ccc(Cl)cc1)c1c[nH]c2ccccc12	-2.7%	?	20.6µM*	?	?	-5.7
CS(=O)(=O)Oc1ccc2c(c1)O/C(=C\c1ccncc1)C2=O	·	·	·	·	-60.7%	-2.2
COc1ccccc1-n1cc2ccc([N+](=O)[O-])cc2n1	11.2µM*	0.9%	?	14.9%	4.8%	-4.7
COC(=O)c1ccc2nc(C)cc(Nc3ccc(C)c(C)c3)c2c1	·	·	·	·	-25.4%	-1.8
CCc1cccc(C)c1NC(=O)c1cccc(N(C)C)c1	-0.5%	3.2%	7.0%	-11.5%	22.4µM*	2.0
CNC(=O)CNC(=O)c1ccc(Br)cc1	·	·	·	·	2.9%	-18.9
SMILES	Nrf2 activator	IDH1 R132H inh	Nrf2 inh	A549 viability	12-LOX inh	LDHA block
CC(C)c1ccccc1NC(=O)COC(=O)CCN1C(=O)/C(=C\C=C\c2ccccc2)SC1=S	9.3%	-3.7%	10.3µM*	?	-14.8%	-0.3
COc1ccc(-c2cc3nc(C)cc(C)n3n2)cc1	25.8%	16.3%	?	-5.2%	1.5%	-0.2
Cc1ccc(S(=O)(=O)c2nc(Nc3ccccc3)sc2Cl)cc1	0.3%	2.0%	?	-17.9%	-14.2%	-0.7
Cc1cccc(C(=O)NCCCN(C)CC(F)(F)F)n1	·	·	·	·	3.6%	-30.7*
Cc1occc1-c1nnc(SCC(=O)NC(C)c2ccc3c(c2)OCCO3)n1-c1ccccc1 (stereo not drawn)	·	·	·	·	?	13.4
CN(C)CCSc1nc(N2CCCCC2)c2c(c1C#N)CCCC2	·	·	·	·	?	8.8
NS(=O)(=O)c1ccc(CCNC(=O)Nc2ccc(Cl)c(Cl)c2)cc1	-0.2%	11.3%	20.6µM*	-26.8%	?	-4.9
CCc1cccc(NC(=O)c2ccc(CNS(=O)(=O)c3ccc4c(c3)C(C)(C)C(=O)N4C)cc2)c1	-0.9%	1.6%	16.4µM*	-20.9%	0.0%	-0.2
S=C(NCC1CCCO1)N1CCN(c2ccccc2)CC1 (stereo not drawn)	3.3%	0.3%	0.7%	0.2%	-14.2%	-0.2
Cn1nc(C(=O)OCC(=O)NC(C)(C#N)C2CC2)c2ccccc2c1=O (stereo not drawn)	·	·	·	·	?	-1.4
Nc1ccc2c(c1)Cc1c(F)cccc1-2	10µM*	5.6%	?	1.0%	·	4.9
COc1ccccc1NCC(O)Cn1c2ccccc2c2ccccc21 (stereo not drawn)	2.1%	-0.4%	?	20.6µM*	0.0%	0.6
COc1cccc(Nc2nc(-c3ccccc3)no2)c1	·	·	·	·	39.8µM*	·
O=C(Nc1nccs1)c1ccc(S(=O)(=O)NCc2cccs2)cc1	3.4%	6.6%	-28.6%	-0.1%	-7.6%[57.4 µM]	2.5
CN(C(=O)c1ccc(NC(=O)Cc2cccc(NC(=O)C3CCCN(C(=O)CCc4ccccc4)C3)c2)cc1)C1CCCC1 (stereo not drawn)	4.4%	-9.5%	14.6µM*	-14.6%	-9.2%	-0.9
Cc1ccc(NC(=O)c2ccc3c(=O)n4c(nc3c2)CCCCC4)cc1F	7.7%	-7.0%	18.4µM*	?	-6.9%	1.0
Cc1ccc(S(=O)(=O)Nc2cccc(NC(N)=O)c2)cc1Cl	·	·	·	·	?	-10.0
N#Cc1ccccc1NC(=O)CCN(Cc1ccco1)C1CC1	·	·	·	·	?	-6.1
Cc1ccc(NS(=O)(=O)c2cc(C(=O)Nc3ccc4oc(C)nc4c3)ccc2C)cc1	·	·	·	·	0.0%	3.3
CC(=O)c1ccc(C(=O)N(C)C(C)c2ccc(Cl)cc2)s1 (stereo not drawn)	·	·	·	·	?	6.2
